According to the supplement of paper PMC11172423:
Values without a mark were called inactive.

Tests used:
[1] = tested on: Falciformispora senegalensis CBS197.79; test: growth relative to untreated control; higher = less inhibition, active = 20 or less
How it was run: (§1)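 For each test, a hyphal fragment suspension of M. mycetomatis MM55 or F. senegalensis CBS197.79 was prepared in colourless RPMI 1640 with L-glutamine and MOPS at 68–72% transmission at 660 nm. Exposure to compound at 100 or 25 µM ran for 7 days at 37 °C in 96-well plates, followed by viability reading with MTS (2 h, 490 nm) or resazurin (600 nm). Growth corresponds to metabolic activity relative to the untreated growth control after correction of both with a blank of medium and dye.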

[2] = tested on: Madurella mycetomatis MM55; test: as above
How it was run: as §1

SMILES: CCC(CC)c1cccc(OC(=O)NC)c1.CCCC(C)c1cccc(OC(=O)NC)c1
- growth ([1]; 25 µM): 98.4%
- growth ([1]; 100 µM): 81.9%
- growth ([2]; 25 µM): 96.3%
- growth ([2]; 100 µM): 147%

SMILES: CC1(C)C(C=C(Cl)Cl)C1C(=O)OCc1cccc(Oc2ccccc2)c1 (stereo not drawn)
- growth ([1]; 25 µM): 70.4%
- growth ([1]; 100 µM): 98.3%

SMILES: COc1ccc(CCN2CCC(Nc3nc4ccccc4n3Cc3ccc(F)cc3)CC2)cc1
- growth ([1]; 25 µM): 12.9% (active)
- growth ([1]; 100 µM): 15% (active)

SMILES: CN1COCN(Cc2cnc(Cl)s2)/C1=N/[N+](=O)[O-]
- growth ([1]; 25 µM): 93%
- growth ([1]; 100 µM): 86.8%
- growth ([2]; 25 µM): 87.9%
- growth ([2]; 100 µM): 126%

SMILES: CNC(=O)Oc1ccccc1OC(C)C
- growth ([1]; 25 µM): 92.8%
- growth ([1]; 100 µM): 97.7%

SMILES: CN1C(=O)C(C(=O)Nc2ccc(Cl)c(Cl)c2)C(=O)N(C)C1=O
- growth ([1]; 25 µM): 83.2%
- growth ([1]; 100 µM): 84.5%

SMILES: CCOP(=S)(OCC)Oc1cc(C)nc(C(C)C)n1
- growth ([1]; 25 µM): 97.9%
- growth ([1]; 100 µM): 88.9%

SMILES: CN(C)CCn1c(Nc2cc(Cl)cc(C(F)(F)F)c2)nc2cnc(NC3CCC3)cc21
- growth ([1]; 25 µM): 102%
- growth ([1]; 100 µM): 104%

SMILES: O=[N+]([O-])/C=C1\NCCCS1
- growth ([1]; 25 µM): 86.4%
- growth ([1]; 100 µM): 93.8%
- growth ([2]; 25 µM): 94%
- growth ([2]; 100 µM): 122%

SMILES: CCS(=O)c1c(C#N)nn(-c2c(Cl)cc(C(F)(F)F)cc2Cl)c1N (stereo not drawn)
- growth ([1]; 25 µM): 82.1%
- growth ([1]; 100 µM): 83.7%

SMILES: CC(C)=CC1C(C(=O)OC(C#N)c2cccc(Oc3ccccc3)c2)C1(C)C (stereo not drawn)
- growth ([1]; 25 µM): 78.2%
- growth ([1]; 100 µM): 101%
- growth ([2]; 25 µM): 83.3%
- growth ([2]; 100 µM): 145%

SMILES: CCOCn1c(-c2ccc(Cl)cc2)c(C#N)c(Br)c1C(F)(F)F
- growth ([1]; 25 µM): 79.6%
- growth ([1]; 100 µM): 76.5%

SMILES: CC(C)(C#N)NC(=O)c1cc(Cl)cc(Cl)c1NC(=O)c1cc(Cl)nn1-c1ncccc1Cl
- growth ([1]; 25 µM): 94.4%
- growth ([1]; 100 µM): 94.6%
- growth ([2]; 25 µM): 104%
- growth ([2]; 100 µM): 116%

SMILES: CNC(=O)Oc1cccc2ccccc12
- growth ([1]; 25 µM): 99.6%
- growth ([1]; 100 µM): 108%
- growth ([2]; 25 µM): 95.8%
- growth ([2]; 100 µM): 85.3%

SMILES: NCCc1cn(S(=O)(=O)c2c(Cl)nc3sccn23)c2ccccc12
- growth ([1]; 25 µM): 13.2% (active)
- growth ([1]; 100 µM): 11.5% (active)

SMILES: CC[C@@H]1CCC[C@H](O[C@H]2CC[C@H](N(C)C)[C@@H](C)O2)[C@@H](C)C(=O)C2=C[C@@H]3[C@@H](C=C(C)[C@@H]4C[C@@H](O[C@@H]5O[C@@H](C)[C@H](OC)[C@@H](OC)[C@H]5OC)C[C@@H]34)[C@@H]2CC(=O)O1.CC[C@@H]1CCC[C@H](O[C@H]2CC[C@H](N(C)C)[C@@H](C)O2)[C@@H](C)C(=O)C2=C[C@@H]3[C@@H](C=C[C@@H]4C[C@@H](O[C@@H]5O[C@@H](C)[C@H](OC)[C@@H](OC)[C@H]5OC)C[C@@H]34)[C@@H]2CC(=O)O1
- growth ([1]; 25 µM): 78.1%
- growth ([1]; 100 µM): 93.3%

SMILES: C=C(C)[C@H]1Cc2c(ccc3c2O[C@@H]2COc4cc(OC)c(OC)cc4[C@@H]2C3=O)O1
- growth ([1]; 25 µM): 90.6%
- growth ([1]; 100 µM): 102%

SMILES: O=[N+]([O-])/N=C1\NCCN1Cc1ccc(Cl)nc1
- growth ([1]; 25 µM): 90.2%
- growth ([1]; 100 µM): 86.5%
- growth ([2]; 25 µM): 92.8%
- growth ([2]; 100 µM): 98.3%

SMILES: CCN(CC)c1nc(C)cc(OP(=S)(OC)OC)n1
- growth ([1]; 25 µM): 96%
- growth ([1]; 100 µM): 95.6%

SMILES: CNC(=O)O/N=C(/C)SC
- growth ([1]; 25 µM): 86.2%
- growth ([1]; 100 µM): 89.3%
- growth ([2]; 25 µM): 112%
- growth ([2]; 100 µM): 137%

SMILES: CN(C)[C@@H]1C(=O)C(C(N)=O)=C(O)[C@@]2(O)C(O)=C3C(=O)c4c(O)cccc4[C@@](C)(O)[C@H]3C[C@@H]12
- growth ([1]; 25 µM): 99.7%
- growth ([1]; 100 µM): 94.1%
